Laboratory results taken from PubChem BioAssay AID1159580 (chemical genetic matrix, 2015).
“And” between values parts separate entries of the source, which are not always exact repeats. Equal entries are not always repeated. Among all 5,500 compounds or so, about 2,000 (36%) were called active. Another 18% or so got no clear call; they are omitted. Cut-off read from the data, not from the text of the source: active = normalized growth mostly below about 0.91 (no sharp cut-off); inconclusive = no clear call, values can overlap the other calls; inactive = mostly above about 0.92. Some of the results follow.

Assay: chemical genetic growth profiling, strain panel (AID 1159580);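 note: tested at 20 µM; growth read once vehicle control cultures reached saturation at 30 °C; 1 = growth at the plate median or of vehicle wells; lower values mean less growth of the strain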
Conditions: S. cerevisiae deletion strains, growth OD

Measured: normalized growth

CN(C)C(=O)Nc1ccc(Cl)c(Cl)c1
inactive: locus YAL013W, strain DEP1, stronger effect = lower value 0.992 | locus YAL021C, strain ccr4, stronger effect = lower value 0.964 | locus YAL026C, strain drs2, stronger effect = lower value 0.97 | locus YAL030W, strain snc1, stronger effect = lower value 0.987 | locus YBL061C, strain skt5, stronger effect = lower value 0.991 | locus YBR009C, strain hhf1, stronger effect = lower value 0.926 | locus YBR021W, strain FUR4, stronger effect = lower value 0.904 | locus YBR023C, strain chs3, stronger effect = lower value 0.983 | locus YBR171W, strain sec66, stronger effect = lower value 1.01 | locus YBR229C, strain ROT2, stronger effect = lower value 1 | locus YBR231C, strain swc5, stronger effect = lower value 1.01 | locus YBR279W, strain paf1, stronger effect = lower value 0.97 | locus YCL011C, strain gbp2, stronger effect = lower value 0.954 | locus YCL016C, strain dcc1, stronger effect = lower value 0.974 | locus YCL029C, strain bik1, stronger effect = lower value 1.01 | locus YCL061C, strain MRC1, stronger effect = lower value 0.958 | locus YCL069W, strain vba3, stronger effect = lower value 0.994 | locus YCR088W, strain abp1, stronger effect = lower value 0.991 | locus YDL005C, strain med2, stronger effect = lower value 1 | locus YDL035C, strain GPR1, stronger effect = lower value 0.983 | locus YDL040C, strain nat1, stronger effect = lower value 0.991 | locus YDL074C, strain BRE1, stronger effect = lower value 0.899 | locus YDL101C, strain DUN1, stronger effect = lower value 0.999 | locus YDL134C, strain PPH21, stronger effect = lower value 0.986 | locus YDL185W, strain tfp1, stronger effect = lower value 1.02 | locus YDL192W, strain arf1, stronger effect = lower value 1 | locus YDR001C, strain nth1, stronger effect = lower value 0.99 | locus YDR069C, strain doa4, stronger effect = lower value 0.987 | locus YDR101C, strain arx1, stronger effect = lower value 1 | locus YDR137W, strain rgp1, stronger effect = lower value 1.03 | locus YDR150W, strain NUM1, stronger effect = lower value 0.993 | locus YDR159W, strain sac3, stronger effect = lower value 0.989 | locus YDR162C, strain NBP2, stronger effect = lower value 0.948 | locus YDR195W, strain ref2 1.1 | locus YDR297W, strain sur2, stronger effect = lower value 0.98 | locus YDR318W, strain mcm21, stronger effect = lower value 0.994 | locus YDR334W, strain swr1, stronger effect = lower value 1.01 | locus YDR335W, strain msn5, stronger effect = lower value 0.994 | locus YDR388W, stronger effect = lower value 0.992 | locus YDR392W, strain spt3, stronger effect = lower value 0.888 | locus YDR502C, strain sam2, stronger effect = lower value 0.989 | locus YEL003W, strain gim4, stronger effect = lower value 0.997 | locus YEL037C, strain rad23, stronger effect = lower value 0.993 | locus YEL061C, strain CIN8 (second series), stronger effect = lower value 1.01 | locus YEL061C, strain CIN8, stronger effect = lower value 0.998 | locus YER015W, strain faa2, stronger effect = lower value 0.968 | locus YER016W, strain bim1, stronger effect = lower value 0.992 | locus YER110C, stronger effect = lower value 1.01 | locus YER111C, strain swi4, stronger effect = lower value 1.02 | locus YER155C, strain BEM2 (second series), stronger effect = lower value 0.944 | locus YER155C, strain BEM2, stronger effect = lower value 1.01 | locus YER167W, strain BCK2, stronger effect = lower value 1 | locus YFR010W, strain ubp6, stronger effect = lower value 0.994 | locus YGL078C, strain dbp3, stronger effect = lower value 1.01 | locus YGL086W, strain mad1, stronger effect = lower value 0.997 | locus YGL167C, strain pmr1, stronger effect = lower value 0.988 | locus YGL173C, strain kem1, stronger effect = lower value 0.993 | locus YGL227W, strain vid30, stronger effect = lower value 0.995 | locus YGL240W, strain doc1, stronger effect = lower value 0.967 | locus YGL248W, strain PDE1, stronger effect = lower value 0.987 | locus YGL253W, strain hxk2, stronger effect = lower value 0.951 | locus YGR078C, strain PAC10, stronger effect = lower value 0.982 | locus YGR135W, strain pre9, stronger effect = lower value 0.98 | locus YGR229C, strain SMI1, stronger effect = lower value 0.942 | locus YGR252W, strain gcn5, stronger effect = lower value 0.807 | locus YHR013C, strain ard1, stronger effect = lower value 0.995 | locus YHR027C, strain rpn1, stronger effect = lower value 1.02 | locus YHR030C, strain SLT2, stronger effect = lower value 1.01 and 0.992 | locus YHR079C, strain IRE1 (second series), stronger effect = lower value 0.992 | locus YHR079C, strain IRE1, stronger effect = lower value 0.985 | locus YHR094C, strain hxt1, stronger effect = lower value 1 | locus YHR129C, strain ARP1, stronger effect = lower value 0.984 | locus YHR142W, strain chs7, stronger effect = lower value 0.887 | locus YHR200W, strain rpn10, stronger effect = lower value 0.991 | locus YIL066C, strain RNR3, stronger effect = lower value 0.981 | locus YIL073C, strain SPO22, stronger effect = lower value 0.981 | locus YIL125W, strain kgd1, stronger effect = lower value 1 | locus YIR030C, strain dcg1, stronger effect = lower value 1 | locus YJL092W, strain hpr5, stronger effect = lower value 0.982 | locus YJL095W, strain BCK1 (second series), stronger effect = lower value 1 | locus YJL095W, strain BCK1, stronger effect = lower value 0.96 and 0.984 | locus YJL115W, strain asf1, stronger effect = lower value 1 | locus YJL129C, strain trk1, stronger effect = lower value 0.984 | locus YJL134W, strain LCB3, stronger effect = lower value 0.996 | locus YJL154C, strain vps35, stronger effect = lower value 0.997 | locus YJL164C, strain tpk1, stronger effect = lower value 0.952 | locus YJL166W, strain qcr8, stronger effect = lower value 0.976 | locus YJL168C, strain set2, stronger effect = lower value 1 | locus YJL187C, strain SWE1 (second series), stronger effect = lower value 0.999 | locus YJR043C, strain POL32, stronger effect = lower value 0.88 | locus YJR066W, strain TOR1, stronger effect = lower value 0.93
